Measurements as given in PubChem BioAssay (NCATS).
Results filed as inconclusive are left out. Activity calls are given as the source filed them. The call rests on the fitted dose curve; in most records, active means well fitted inhibition curve with a large enough effect; inconclusive means small, poorly fitted or top-dose-only effect; inactive means flat fitted curve, though single readings scatter.

These compounds were tested against Voltage-gated inwardly rectifying potassium channel KCNH2 (Homo sapiens) (UniProt Q12809) (assay: qHTS Assay for Small Molecule Inhibitors of the Human hERG Channel Activity (AID 588834;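 further: top concentration of the series differs between compounds; lower thallium flux fluorescence means stronger hERG block; nearly all actives have a fitted effect of over 50% in size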)). Details: U2OS BacMam hERG, FluxOR thallium flux fluorescence; series mostly up to 46.1 µM; activity change, negative = inhibition: at the top concentration.
Sequence of Voltage-gated inwardly rectifying potassium channel KCNH2 (Homo sapiens) (Q12809 whole entry, looked up): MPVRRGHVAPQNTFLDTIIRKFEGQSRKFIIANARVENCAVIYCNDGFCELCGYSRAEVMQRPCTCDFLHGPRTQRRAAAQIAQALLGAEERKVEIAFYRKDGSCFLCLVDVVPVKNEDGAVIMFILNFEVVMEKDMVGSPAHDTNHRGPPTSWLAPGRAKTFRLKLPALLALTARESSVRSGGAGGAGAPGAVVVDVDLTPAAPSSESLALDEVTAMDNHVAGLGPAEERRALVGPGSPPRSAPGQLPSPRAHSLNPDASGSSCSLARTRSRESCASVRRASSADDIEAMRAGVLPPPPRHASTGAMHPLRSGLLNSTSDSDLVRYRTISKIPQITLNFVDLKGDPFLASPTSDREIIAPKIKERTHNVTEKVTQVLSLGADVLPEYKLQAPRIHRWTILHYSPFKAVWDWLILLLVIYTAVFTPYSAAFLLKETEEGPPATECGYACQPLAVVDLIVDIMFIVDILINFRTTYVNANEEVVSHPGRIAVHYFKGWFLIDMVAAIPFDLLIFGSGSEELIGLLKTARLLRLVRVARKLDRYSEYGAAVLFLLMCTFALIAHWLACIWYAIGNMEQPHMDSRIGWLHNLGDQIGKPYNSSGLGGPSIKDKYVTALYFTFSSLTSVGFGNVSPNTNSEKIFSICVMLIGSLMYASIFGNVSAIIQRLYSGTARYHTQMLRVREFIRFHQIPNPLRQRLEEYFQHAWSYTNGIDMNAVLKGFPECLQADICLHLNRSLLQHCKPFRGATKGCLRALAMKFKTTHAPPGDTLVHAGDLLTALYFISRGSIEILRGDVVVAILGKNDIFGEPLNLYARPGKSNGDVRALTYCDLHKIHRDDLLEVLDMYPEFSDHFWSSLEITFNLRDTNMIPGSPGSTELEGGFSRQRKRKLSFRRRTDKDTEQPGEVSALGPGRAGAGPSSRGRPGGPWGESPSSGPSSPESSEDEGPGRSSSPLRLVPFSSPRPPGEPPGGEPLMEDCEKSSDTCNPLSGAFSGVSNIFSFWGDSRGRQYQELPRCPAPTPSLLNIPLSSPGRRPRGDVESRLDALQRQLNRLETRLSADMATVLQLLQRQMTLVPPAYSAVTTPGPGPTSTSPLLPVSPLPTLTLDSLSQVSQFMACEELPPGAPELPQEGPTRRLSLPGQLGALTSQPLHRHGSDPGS
Procedure, shortened: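 Kinetic FDSS fluorescence; U2OS + hERG BacMam (~100 virus particles/cell); FluxOR Tl+ flux; ~10 min cpd; AC50 (Hill).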
On the % scale 0 is the no-effect control and ±100 the full control effect.

Row | SMILES | activity change, negative = inhibition
1 | CO/N=C(\C(=O)N[C@@H]1C(=O)N2C(C(=O)[O-])=C(C[n+]3cccc4c3CCC4)CS[C@H]12)c1csc(N)n1 | 7.95% (inactive)
2 | FC(F)(F)COCC(F)(F)F | 2.48% (inactive)
3 | CC(C)(CO)[C@@H](O)C(=O)NCCCC(=O)O | 9.65% (inactive)
4 | COc1ccc2nc(NC(=O)Nc3ccccc3)sc2c1 | 2.28% (inactive)
5 | CCCCC[C@H](O)/C=C/[C@H]1[C@H](O)CC(=O)[C@@H]1C/C=C\CCCC(=O)O | 15.2% (inactive)
6 | CCCCCCCCCCCC(=O)OC[C@@H](O)C1OC[C@H](O)[C@H]1O (some centres undefined) | 13.1% (inactive)
7 | CO/N=C(\C(=O)N[C@@H]1C(=O)N2C(C(=O)O)=C(C[N+]3(C)CCCC3)CS[C@H]12)c1csc(N)n1 | 0.634% (inactive)
8 | NC(=O)[C@@H]1C[C@]2(NC(=O)NC2=O)c2cc(F)ccc2O1 | 11.6% (inactive)
9 | CC(C)(Oc1ccc(C2CCCc3ccccc32)cc1)C(=O)O (centres undefined) | 0.515% (inactive)
